Bioassay records from PubChem BioAssay.
IP6K1 inh = Primary qHTS assay for small molecule inhibitors of Inositol hexaphosphate kinase 1 (IP6K1) | Inositol hexakisphosphate kinase 1 (Homo sapiens), Q92551 | IP6K1 kinase, ADP-Glo luminescence, 2 h; active compounds read low | activity change, % (series mostly up to about 58 µM) | 140,000 tested, 0.81% active | AID 1645851, 2021; in the data active = activity change below about -25%; also: % is scaled to controls: 0 for no effect and ±100 for the full control effect
Target sequence (Q92551 whole entry, looked up): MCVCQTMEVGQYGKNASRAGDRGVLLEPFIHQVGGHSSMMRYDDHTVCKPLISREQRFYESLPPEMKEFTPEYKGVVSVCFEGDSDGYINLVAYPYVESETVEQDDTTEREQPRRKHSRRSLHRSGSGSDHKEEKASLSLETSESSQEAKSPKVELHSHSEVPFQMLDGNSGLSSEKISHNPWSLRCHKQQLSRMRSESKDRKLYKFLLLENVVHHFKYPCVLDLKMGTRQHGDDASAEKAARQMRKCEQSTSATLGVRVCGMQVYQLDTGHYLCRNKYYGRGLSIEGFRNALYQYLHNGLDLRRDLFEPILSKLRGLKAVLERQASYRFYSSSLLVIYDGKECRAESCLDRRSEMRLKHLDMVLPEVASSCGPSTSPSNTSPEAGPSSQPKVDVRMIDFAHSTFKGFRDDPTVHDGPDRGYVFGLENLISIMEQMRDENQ
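ADP-Glo luminescence measures ADP made by human IP6K1 during a 2 h RT reaction with ATP/IP6 (mix at 1.3 mM/130 uM); top library doses 57.5 and 19.1 uM final.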
SNCA expr inhib = Primary qHTS assay for inhibitors of alpha-synuclein gene (SNCA) expression | HEK-293 SNCA-luciferase knock-in, luminescence, 24 h | Potency, µM (highest dose often 57.2 µM), for inactives: top-dose activity change, negative = inhibition, most hits filed as inhibitors | 140,000 tested, 0.17% active | AID 1671194, 2021;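 also: potency is read from the fitted curve at half-maximal effect; plate controls were DMSO cells for no effect and cell-free wells for full effect; nearly all actives have a fitted effect of over 45% in size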
KDM5B inh = Primary screen for KDM5B Histone Demethylases FDH-coupled qHTS; Lysine-specific demethylase 5B (Homo sapiens), Q9UGL1; KDM5B demethylase, FDH-coupled NADH fluorescence (FDH is formaldehyde dehydrogenase); Potency, µM (series often up to 57.7 µM), most hits filed as inhibitors; 220,000 tested, 2.6% active; AID 1347165, 2019; also: potency is read from the fitted curve at half-maximal effect; 0% is about no effect; nearly all actives have a fitted effect of over 70% in size
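KDM5BΔAP (200 nM final) in 50 mM HEPES pH 7.5, 0.01% Tween-20 was preincubated 10 min at RT with compound over a concentration range. Substrate mix (H3K4me3 12.5 µM, α-KG 25 µM, Fe²⁺, ascorbate, NAD⁺, FDH) was added, and NADH fluorescence change over 30 min gave dose-response curves.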
SNCA viab count = GF-AFC viability counterscreen for inhibitors of alpha-synuclein gene (SNCA) expression | HEK-293-SNCA-luc viability, GF-AFC fluorescence, 24 h | Potency, µM (top dose mostly 57.1 µM), without a hit: at the top dose activity change, negative = cytotoxicity, hits mostly cytotoxic | 150,000 tested, 0.12% active;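 also: potency is read from the fitted curve at half-maximal effect; 0% = DMSO-treated cells and -100% = medium-only wells without cells; nearly all actives have a fitted effect of over 30% in size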
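HEK-293-SNCA-luc cells (1500/well) plated 24 h, then exposed 24 h to a dilution series; GF-AFC added 30 min at 37C, fluorescence 405/540 nm; normalised to medium-only and DMSO wells, Hill fit.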
IP6K1 conf = Confirmatory qHTS assay for small molecule inhibitors of Inositol hexaphosphate kinase 1 (IP6K1). shares compounds with IP6K1 inh. recombinant IP6K1 kinase, ADP-Glo luminescence, 2 h. Potency, µM (doses to about 49 µM), for the others: at the top dose activity change, negative = inhibition, usual class: inhibitors. 1,200 tested, 13% active. AID 1645852, 2021; also: potency is read from the fitted curve at half-maximal effect; % is scaled to controls: 0 for no effect and ±100 for the full control effect; nearly all actives have a fitted effect of over 65% in size
Starred values were filed as active, the others as inactive; i = inactive; u = inconclusive; x = no result shown; ! = not confirmed by another sample; [ ] = remark or other dose. Compounds with a hit are over-represented: about 3% of the library has one in this group of screens. Unless noted, calls follow the shape of the dose curve; as a rule, active = well fitted curve in the direction sought with a large enough effect; inconclusive = small, poorly fitted or top-dose-only effect, or another doubt; inactive = no such curve, though single readings can be large; an effect the other way counts as inactive or inconclusive.

SMILES	IP6K1 inh	SNCA expr inhib	KDM5B inh	SNCA viab count	IP6K1 conf
COc1cccc(CNC(=O)c2nn(C)c3c2CSc2ccccc2-3)c1	-32*	-4%	u	-1%	u
O=[N+]([O-])c1ccc(C(=C(c2ccccc2)c2ccccc2)c2ccc([N+](=O)[O-])cc2)cc1	x	x	i	x	x
Cc1noc(C)c1-c1cc2cc(C(C)C)oc2c(-c2c(C)noc2C)n1	2	33%[87.6 µM]	i	15%[87.6 µM]	x
Cc1ccc2nc(C(=O)N3CCN(c4cccc(Cl)c4)CC3)cn2c1	x	x	i	x	x
COc1cccc2c1cc1c(=O)n(CC(=O)NCc3ccc(C)o3)nc(C)n12	-30*	-7%	u	8%	-4%
COC(=O)c1cc(COC(=O)Cc2coc3cc(C)c(C)cc23)oc1C	x	x	i	x	x
C=CCNC(=O)N[C@H]1C[C@H]2C(=O)Nc3ccc(-c4cccs4)cc3C(=O)N2C1	8	-9%[87.6 µM]	u	-18%[87.6 µM]	x
CC(C)NC(=O)N1CCC(Oc2ccccc2-c2nc(-c3ccccc3)no2)C1 (stereo not drawn)	-21	7%	u	5%	x
COc1ccc(NC(=O)C2=CC(c3ccco3)=NS(=O)(=O)N2C)cc1	-30*	27%	i	1%	-20%
Cc1cc(-n2c(C)nc3ccccc3c2=O)ccc1NC(=O)c1ccc(C)c([N+](=O)[O-])c1	-25*	11%	i	1%	4%
O=S1(=O)NCC(O)c2sccc21 (stereo not drawn)	x	x	i	x	x
CC(c1ccc(-c2cc(N)ncn2)cc1)N1CCCCC1 (stereo not drawn)	12	-15%	u	7%	-2%
NC(=O)NC1N=C([O][Al])NC1=O (stereo not drawn)	-31*	-36%[25.6 µM]	x	-25%[23.9 µM]	2%
Cc1noc2c(NCCN3CCOCC3)cc(-c3ccsc3)nc12	-11	-3%[87.6 µM]	i	13%[87.6 µM]	x
Cn1c(=O)[nH]c(=O)c2c1nc(SCC(N)=O)n2CCCc1ccccc1	x	x	i	x	x
c1cc(NCCc2c[nH]c3ccccc23)cc(Nc2ccncc2)c1	-34*	x	x	u	-5%
COc1ccccc1-c1ccc(CN2CCCCC2C(=O)NCC(F)F)cc1 (stereo not drawn)	18	x	x	x	x
Cc1nc(C)n(CCNS(=O)(=O)c2ccccc2)n1	x	x	i	x	x
Cc1ccc(-c2csc3ncnc(Sc4nnc(C)s4)c23)cc1	x	x	i	x	x
C[S+](=O)([O-])NCc1nnc2n1C(C(=O)NCc1ccccc1F)CC2 (stereo not drawn)	-28*	1%	x	12%	-2%
COc1cccc2c1cc1c(=O)n(CC(=O)N3CCN(c4cccc(C)c4C)CC3)nc(C)n12	-26*	0%	u	7%	10%
Cc1ccc(C(=O)N2CCc3cn(C)c4cccc(c34)C2)cc1	-3	57%	u	9%	x
COc1ccc(CCC(=O)NCc2nnc3c(-c4nc(C5CC5)no4)cccn23)cc1	1	-27%	i	0%	x
Cc1cc(=O)oc2c(C=O)c(O)ccc12	-12	x	x	2%	x
Cc1cccc(N2CCN(c3ccc(C(=O)O)cc3NC(=O)c3cccc(Cl)c3)CC2C)c1 (stereo not drawn)	-28*	-12%	u	4%	u
SMILES	IP6K1 inh	SNCA expr inhib	KDM5B inh	SNCA viab count	IP6K1 conf
COc1cccc(Nc2cc(-c3cccs3)nc3c(C)noc23)c1	-25*	-20%[87.6 µM]	35µM*	8%[87.6 µM]	u
Cc1cc(C)c(C)c(SC(C)C(=O)NC2CCCC2)c1C (stereo not drawn)	x	x	i	x	x
CC(C)OCCCNC(=O)c1cc(C2CC2)nc2onc(C3CCCN3)c12 (stereo not drawn)	5	-2%	u	4%	x
O=C(O)C(c1c[nH]c2ccccc12)N1CCc2ccccc2C1 (stereo not drawn)	x	x	i	x	x
COC(=O)CNC(=O)C1CCCN1c1nc2ncccc2o1 (stereo not drawn)	-11	1%[87.6 µM]	u	4%[87.6 µM]	x
Fc1ccc(-c2csc(=Nc3cccc(C(F)(F)F)c3)n2Cc2ccc3c(c2)OCO3)cc1	-26*	1%	u	13%	2%
O=c1cc(N2CCOCC2)oc2c(-c3ccccc3Oc3ccccc3)nccc12	-18	25%[87.6 µM]	u	u	x
CN(CC(=O)NC(=O)NC1CC1)Cc1cccc(F)c1	x	x	i	x	x
N#C/C(=C/c1cc2ccccc2o1)c1nc2ccccc2[nH]1	x	x	i	x	x
Cc1ccc(C2CC(=O)c3cn4nc(C(F)(F)F)nc4nc3C2)cc1 (stereo not drawn)	x	x	i	x	x
COc1cccc(NC(=O)c2nnn(Cc3ccc(OC)c(Br)c3)c2N)c1	-27*	43%	i	3%	u
Cc1ccc(C)c(N2CCN(C(=O)c3c4c(nc5ccccc35)C(=O)N(C3CCCCC3)C4)CC2)c1	-31*	-4%	u	9%	-9%
CCCCc1nn(CC(=O)NCC2Cc3ccccc3CN2C)c(=O)n1CC (stereo not drawn)	-30*	-8%	u	-5%	-7%
CO/N=C(/C(=O)N[C@@H]1C(=O)N2C(C(=O)O)=C(CSC(=O)c3ccco3)CS[C@H]12)c1csc(N)n1	-49*!	x	x	7%	u
CCC(=O)N1CCc2c(sc3ncnc(Nc4ccccc4)c23)C1	-10	4%	u	-7%	x
Cc1c(C(=O)N(Cc2ccccc2F)C2CCS(=O)(=O)C2)oc2ccccc12 (stereo not drawn)	-61*	7%	i	-22%	-21%
CN(CC(=O)NC(=O)NC1CCCCC1)C(c1ccccc1)c1ccccc1	x	x	i	x	x
Cc1ccc2c(c1)cc1c(=O)n(CC(=O)N3CCCCC3)nc(C)n12	-27*	-2%	u	-8%	-19%
O=C(C1CC1)N1CCN(c2nc3ncccc3o2)CC1	2	-8%[87.6 µM]	u	2%[87.6 µM]	x
Cc1cccc(Nc2sc(C(=O)c3ccc(Cl)cc3)c(N)c2C(N)=O)c1	-39*	0%	u	-9%	-10%
Cc1ccc(C(=O)N2CCC(Oc3ncccc3C(=O)N3CCCCC3)C2)cc1C (stereo not drawn)	1	12%	28µM*	-13%	x
Cc1cc(N2CCOCC2)ccc1Nc1nc(NC2CCCCC2)c2[nH]cnc2n1	-47*	x	x	-27%	2.1µM*
Cc1ccc2c(c1)N(C(=O)N1CCC(C(=O)NCc3cccc(Br)c3)CC1)CCO2	-102*	-36%	i	-8%	-12%
COc1ccc(Nc2ccnc(N3CCN(C(=O)Nc4ccccc4)CC3)n2)cc1	0	-6%	x	-6%	x
COCc1cc(CNc2nccc(-c3ccccn3)n2)[nH]n1	-20	16%	u	2%	x
CN(C)CCNC(=O)C1(C)CN(Cc2ccccc2)Cc2ccc(N3CCOCC3)nc21 (stereo not drawn)	-2	-16%[87.6 µM]	35µM*	-5%[87.6 µM]	x
CC(C)(C)OC(=O)N1CC(Nc2ccc(Cl)cc2)C1	-13	32%[87.6 µM]	i	-4%[87.6 µM]	x
